From ChEMBL document CHEMBL3988442, “University of Dundee, Small-Polar-MMV Screening Library” (2021)
The campaign covered roughly 48,000 compounds. About 13,000 (27%) showed an effect of 50% or more. This is one part of the list.

These molecules were tested on Wolbachia pipientis (assay: Anti-Wolbachia Cell-Based Screen). Conditions: 5 µM.
Format: functional
Design: scale not given: in the data most compounds retested in dose-response had high values
For `CC(C)N(Cc1nc2c(cnn2C)c(=O)[nH]1)c1ccccc1`, the “Percent Effect” value was -5.677%.
For `CC1=C[C@@H](CN2CCC(O)CC2)[C@H](C(C)C)C[C@H]1Cc1nnc(C)o1`, the “Percent Effect” value was 4.973%.
In the case of `CN(Cc1cnc(N)nc1)C(=O)C1CC(=O)N(Cc2ccncc2)C1` (centres undefined), the “Percent Effect” value is reported as -0.2602%.
`CN(Cc1ccsc1)C(=O)Nc1ccc(S(C)(=O)=O)nc1` was tested, and the “Percent Effect” value was -1.265%.
For `COc1cccc(CN(C)C(=O)CN2CCN(c3nccn3C)CC2)c1`, the “Percent Effect” value was 6.217%.
With `Cc1cc(C)n(C(=O)c2cn(C)nc2S(=O)(=O)N2CCSCC2)n1` the “Percent Effect” value was -0.316%.
In the case of `CN1CCOC(C(=O)Nc2ccc3c(c2)nc(C2CC2)n3C)C1` (centres undefined), the “Percent Effect” value is reported as -8.812%.
For `Cc1[nH]/c(=N\C(=O)c2csc(NC3CC3)n2)sc1C`, the “Percent Effect” value was 5.659%.
With `O=C(NC1CC1)c1cccc(Oc2ccc3nncn3n2)c1` the “Percent Effect” value was 135.1%.
`CC(C)n1c(C(=O)N2CCCC2)nc2c1CCN(C)C2.O=C(O)C(F)(F)F` was tested, and the “Percent Effect” value was -17.76%.
In the case of `Cc1nc(C)c(C(=O)N2CCC(Nc3cccnc3)CC2)s1`, the “Percent Effect” value is reported as 6.028%.
`CCC(C)(C)NC(=O)CN(Cc1cccc(O)c1)C1CCC(O)CC1` (centres undefined) was tested, and the “Percent Effect” value was -0.7077%.
With `O=C(NCCCOCC1CC1)Nc1cccnc1N1CCOCC1` the “Percent Effect” value was -4.484%.
In the case of `Cc1nc(-c2c(-c3ccccc3)ncn2[C@H]2C[C@@H](C(=O)O)N(C)C2)co1`, the “Percent Effect” value is reported as -9.295%.
With `Cc1ccc(C2(O)CCN(C(=O)CCn3c(C)cccc3=O)CC2)nc1` the “Percent Effect” value was 106.7%.
With `CCCN(C1CCc2ccccc2C1)S(C)(=O)=O` (centres undefined) the “Percent Effect” value was -12.4%.
In the case of `CCCOCC1CCN(C(=O)Cn2cccc(C(F)(F)F)c2=O)C1` (centres undefined), the “Percent Effect” value is reported as -13.09%.
With `CC(C)CNC(=O)Nc1cccc(CN2CCOC2=O)c1` the “Percent Effect” value was -15.82%.
For `NC1(c2nc(-c3cccs3)cc(=O)[nH]2)CCCC1`, the “Percent Effect” value was 0.7263%.
`Cc1nc(C2CCCN(C(=O)c3cnn(C(C)(C)C)c3)C2)no1` (centres undefined) was tested, and the “Percent Effect” value was 1.32%.
`Cc1nn(-c2ccccc2)c(C)c1CNC1CCc2ncnn2C1` (centres undefined) was tested, and the “Percent Effect” value was 1.377%.
With `CN(CCCNC(=O)CN1CCS(=O)(=O)CC1)c1ccccc1` the “Percent Effect” value was 9.575%.
For `COCCNc1c(-c2ccc(Cl)cc2)c(=O)c1=O`, the “Percent Effect” value was 106.9%.
With `Cc1cc(C)cc(CN2CCCC2c2noc(C)n2)c1` (centres undefined) the “Percent Effect” value was -1.497%.
`CC(=O)N(C)CCc1nc(-c2cc(C(N)=O)co2)cs1` was tested, and the “Percent Effect” value was -0.5467%.
In the case of `CN(CCc1ccccn1)[C@@H]1CCN(c2cccc(C#N)n2)C[C@H]1O`, the “Percent Effect” value is reported as 16.97%.
With `CN(C)CCO[C@@H]1CC[C@H]2[C@H]1OCCN2C(=O)c1ccccc1F` the “Percent Effect” value was 79.95%.
`Cn1cccc1-c1nnc(C2(c3ccc4c(c3)OCO4)CCOCC2)o1` was tested, and the “Percent Effect” value was -12.47%.
With `Cc1c(C(=O)N2CCC3(CCCN(CC4CC4)C3=O)C2)ccn1C` (centres undefined) the “Percent Effect” value was -5.125%.
For `CCn1ncc2c1C(COC)N(C(=O)c1ccc3c(c1)OCO3)CC2.O=C(O)C(F)(F)F` (centres undefined), the “Percent Effect” value was 10.43%.
With `CCN(C(C)=O)c1nc(CN2CCN(c3nccs3)CC2)cs1` the “Percent Effect” value was -119%.
For `O=S(=O)(N1CCCCC1)N1CCOC2(CCCC2)C1`, the “Percent Effect” value was -3.647%.
For `COc1cccc2c1N(CC(=O)Nc1ccc(Br)cn1)CCC2`, the “Percent Effect” value was -18.77%.
`COc1ccc(Oc2cc(CN)ccn2)cc1` was tested, and the “Percent Effect” value was 98.96%.
With `O=S(=O)(NCc1cc2n(n1)CCNC2)c1ccc(OC(F)(F)F)cc1` the “Percent Effect” value was 12.96%.
In the case of `COc1ccc(-c2nc(CN3CC(n4cc(C)cn4)C3)no2)cc1`, the “Percent Effect” value is reported as 7.343%.
For `Cc1ccc(N(C)[C@@H]2CC[C@@H]3CN(C(=O)CC4CCOCC4)C[C@@H]32)nn1`, the “Percent Effect” value was 152.8%.
`Cc1csc2c(C3CCN(CCCOc4ccccc4)CC3)nc(C)n12` was tested, and the “Percent Effect” value was 96.85%.
In the case of `O=C(Cc1ccsc1)N1CCn2cc(CN3CCCC3)nc2C1`, the “Percent Effect” value is reported as -4.915%.
`CC(C)CN1CCc2[nH]cnc2C12CCN(C(=O)c1ccnn1C)CC2` was tested, and the “Percent Effect” value was -2.92%.
For `O=C(Nc1nnn[nH]1)c1ccc(I)c(F)c1`, the “Percent Effect” value was 14.38%.
For `COC(=O)N1CCCN(Cn2nc(C)c(Br)c2C)CC1`, the “Percent Effect” value was 92.29%.
With `CCN(C)CC(=O)N1CCCC(c2nnc(CN3CCOCC3)n2C)C1` (centres undefined) the “Percent Effect” value was 14.42%.
With `Cc1ccn(-c2ccc(NCc3cccnc3N3CCCCC3)nn2)n1` the “Percent Effect” value was -6.636%.
`CC(C)[C@@H]1CN(c2ccc(F)cn2)C[C@H]1NS(C)(=O)=O` was tested, and the “Percent Effect” value was -10.09%.
With `CC(C)NC(=O)N1CCC2(CC1)NC(=O)[C@H]1CN(C(=O)N(C)C)C[C@H]12` the “Percent Effect” value was -13.82%.
With `OCC1(O)CCCN(Cc2nnc(-c3ccccc3)o2)CC1` (centres undefined) the “Percent Effect” value was 97.17%.
In the case of `CN(C)C(=O)CNC(=O)Nc1cccc(Cl)c1SC(F)F`, the “Percent Effect” value is reported as -14%.
For `O=C(NCc1ccccc1)N1C[C@H]2C[C@H](C(=O)N3CCCC3)[C@@H](C1)O2`, the “Percent Effect” value was 8.283%.
With `c1cncc(CN2CCn3cc(CN4CCCCC4)nc3C2)c1` the “Percent Effect” value was 99.27%.
With `CCO[C@@H]1CC[C@H]2[C@H]1OCCN2CCOCc1ccccc1.O=C(O)C(F)(F)F` the “Percent Effect” value was -21.46%.
In the case of `Cc1cccc(CN2CCC3(CCCN(Cc4cnn(C)c4)C3)C2=O)n1` (centres undefined), the “Percent Effect” value is reported as 94.18%.
For `Cn1cccc1C(=O)N1CCN(Cc2ccncc2)c2ncccc2C1.O=C(O)C(F)(F)F.O=C(O)C(F)(F)F`, the “Percent Effect” value was -28.33%.
For `CNC(=O)CS(=O)(=O)NC1CCC(C)CC1` (centres undefined), the “Percent Effect” value was 97.23%.
With `COc1cc(F)ccc1N1CCN(Cc2nc(C)c(C)o2)CC1` the “Percent Effect” value was -8.318%.
For `COC[C@]12COC[C@H]1CN(S(=O)(=O)c1cccnc1)C2`, the “Percent Effect” value was 6.326%.
For `CNC(=O)c1ccc(CN2CCC(N(C)Cc3noc(C)n3)C2)cc1` (centres undefined), the “Percent Effect” value was 12.29%.
In the case of `CC(C)Nc1cc(-c2c[nH]nc2C2CCN(C(=O)C3CCC3)C2)ccn1` (centres undefined), the “Percent Effect” value is reported as 269%.
In the case of `Cn1cc(C(=O)N2CCC(Cc3nccs3)CC2)cn1`, the “Percent Effect” value is reported as 0.6928%.
In the case of `CN1CCCCC1c1nc(Cc2cccc(F)c2)no1` (centres undefined), the “Percent Effect” value is reported as -5.711%.
In the case of `Cc1noc(C(C)Nc2ccc3oc(C(C)C)nc3c2)n1` (centres undefined), the “Percent Effect” value is reported as 8.094%.
In the case of `CN(C)CCOCc1nnc2n1CCN(Cc1ccc(F)cc1)CC2.O=C(O)C(F)(F)F.O=C(O)C(F)(F)F`, the “Percent Effect” value is reported as 109.9%.
`Cc1ccc(N(CCC#N)C(=O)CCc2cccnc2)cc1C` was tested, and the “Percent Effect” value was 98.05%.
With `CCC(Nc1nccc(C2CCCC2)n1)c1ccncc1` (centres undefined) the “Percent Effect” value was -45.04%.
For `CN1CCN(Cc2cnc3n2CCN(C(=O)c2ccnnc2)C3)CC1`, the “Percent Effect” value was -11.55%.
`COc1ccc(C(C)=O)c(OCC(=O)NC(C)c2ccc(F)cc2)c1` (centres undefined) was tested, and the “Percent Effect” value was 9.317%.
With `Cc1cc(C)n(CC2CCCN2C(=O)c2ccc3c(c2)OCO3)n1` (centres undefined) the “Percent Effect” value was 14.69%.
In the case of `COc1cc(N(C)Cc2noc(CC(C)C)n2)ncn1`, the “Percent Effect” value is reported as 117.3%.
For `CN1CCN(Cc2ccccc2CNC(=O)c2ccc(Br)cc2F)CC1`, the “Percent Effect” value was 7.367%.
With `O=C(N[C@H]1CC[C@H](O)CC1)c1ccc2nc(-c3ccccc3)cn2c1` the “Percent Effect” value was -19.25%.
With `CC1=N[C@@]2(CC[C@@H]3CN(Cc4cccc(Cl)c4)C[C@@H]32)C(=O)N1CC1CC1.O=C(O)C(F)(F)F` the “Percent Effect” value was 106.8%.
For `COc1cc(N2CCC3(CC2)CN(S(C)(=O)=O)c2ccccc23)ncn1`, the “Percent Effect” value was 110.7%.
`NC(=O)c1cccnc1N1CCN(c2ncnc3c2CCNC3)CC1` was tested, and the “Percent Effect” value was -13.85%.
With `COCC(=O)N1CCc2ccccc2C12CCNCC2.Cl` the “Percent Effect” value was 112.7%.
